# About 83,000 compounds went through this panel and 20% of them were active in at least one assay; those are over-represented in the sample as a whole.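 Method: cells in 96-well plates; compound added at one concentration; 48 h incubation; percent growth measured; values under 10 scored active.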 A number with no mark means an inactive call. Active and inactive are the calls of the source.
# Tests used:
# Assay in all cases: NCI-60 one-dose screen, 48 h (100 = growth as untreated, 0 = no growth, -100 = all killed)
# Settings in all cases: 10 µM unless noted
# [1] = tested on: HCT-15 colon
# [2] = tested on: HT29 colon
# [3] = tested on: SNB-75 CNS
# [4] = tested on: SNB-19 CNS
# [5] = tested on: U251 CNS
# [6] = tested on: PC-3 prostate
# [7] = tested on: SK-MEL-5 melanoma
# [8] = tested on: UACC-62 melanoma
# [9] = tested on: LOX IMVI melanoma
# [10] = tested on: SK-MEL-28 melanoma
SMILES,growth [1],growth [2],growth [3],growth [4],growth [5],growth [6],growth [7],growth [8],growth [9],growth [10]
CCN1CCN(Cc2ccc(C(=O)Nc3nc4ccc(Oc5ccnc(C(=O)NC)c5)cc4s3)cc2C(F)(F)F)CC1,6.98% (active),3.42% (active),75.9%,66.6%,41.9%,46.1%,17.7%,24.6%,-11.8% (active),-66.5% (active)
COc1ccc(CN2C(=O)/C(=C/c3nc(CO)cs3)SC2=S)cc1,64.2%,107%,91.7%,93.8%,94%,86.5%,97.9%,73.4%,42.8%,107%
COc1ccc2c(c1)oc1c3[nH]c4ccccc4c3c3c(c21)C(=O)N(O)C3=O,50.5%,38.3%,39.7%,32.6%,15.7%,45.4%,-22.1% (active),12.4%,-76% (active),76.3%
CCOC(=O)C1=C(C)N=C2Sc3ccccc3N2C1c1ccccc1 (stereo not given),77.8%,-72.7% (active),87.1%,95.5%,103%,78.2%,85.8%,65.8%,84.3%,109%
COc1ccc2oc3c4[nH]c5ccccc5c4c4c(c3c2c1)C(=O)N(O)C4=O,105%,104%,89.1%,95.2%,106%,85.8%,101%,94.6%,116%,106%
COc1ccc(-c2no[n+]([O-])c2Nc2ccccc2Br)cc1,97.1%,119%,92%,89.5%,95%,76.8%,93.5%,71.6%,95.6%,99.8%
COc1ccc(OC)c(NC2=C(Cl)C(=O)C(C)=C(C)C2=O)c1,94.7%,105%,71.7%,95.3%,94.1%,77.6%,89.6%,93.8%,89.1%,108%
Cc1cc(O)c2c(c1)C(=O)C(c1c(C)cc3c(c1O)C(=O)C=CC3=O)=CC2=O,46.5%,65.3%,92.3%,99.9%,94%,82.9%,102%,61.5%,61.3%,71.2%
O=c1oc2ccc(-c3ccc(F)cc3F)cc2c(=O)n1-c1cccc(C(F)(F)F)c1,9.93% (active),91.3%,15.5%,9.99% (active),10.2%,6.82% (active),-72.4% (active),-6.07% (active),0.939% (active),23.4%
COC(=O)Nc1ccc(-c2nc(-c3cccc(O)c3)c(-c3ccnc(Br)c3)[nH]2)cc1,51%,73.7%,3.12% (active),56.2%,47%,23.7%,61.2%,23.7%,38%,58.7%
COc1cccc(/C=C/C(=O)c2ccc(NC(=O)COc3cccc4cccnc34)cc2)c1,94.8%,98.2%,97.4%,95.9%,97.2%,93.3%,94.9%,94.5%,78%,104%
COc1ccc(Oc2ccc(C3CC(c4cc(OC)c(OC)c(OC)c4)=NN3C(C)=O)cc2)cc1 (stereo not given),18.5%,31.7%,46%,30.8%,24.9%,18.3%,1.54% (active),28.9%,35.8%,43.3%
O=C(Nc1cc(Cl)cc(Cl)c1)Nc1ccc2oc(=O)ccc2c1,8.08% (active),16.2%,39.3%,13.3%,6.21% (active),1.84% (active),29.6%,2.84% (active),14.8%,9.09% (active)
O=C1/C(=C/c2ccc([N+](=O)[O-])cc2)SC(=Nc2ccccc2)N1Nc1ccccc1,39.3%,42.3%,73.2%,60.2%,44.4%,62.1%,92%,55.8%,19.3%,83%
O=C(CSc1nnc(-c2ccc(Cl)cc2)n1-c1ccccc1)Nc1ccc(F)cc1,94.6%,87%,117%,59.7%,6.66% (active),99.9%,96.4%,82.4%,49.2%,95.8%
Cc1cnc2nc(NN)[nH]n12,101%,103%,95.6%,95.3%,101%,98.3%,99.8%,95.6%,87.5%,108%
COc1cc2oc(-c3cccc(NC(=O)c4cc(NC(=O)[C@H](C)NC(=O)OC(C)(C)C)ccc4C)c3)cc(=O)c2c(OC)c1OC,50.8%,75.5%,102%,65.4%,53.5%,68.8%,63.2%,75.4%,53.8%,87%
COc1ccc(-c2nc3cc(Cl)c(Cl)cc3n2CC(=O)N=Nc2c(O)[nH]c3ccc(Cl)cc23)cc1,5.04% (active),25%,57.9%,36.1%,17.1%,37.6%,38.3%,38.6%,-58.1% (active),-21.5% (active)
O=C(CSc1nnc(-c2cccs2)n1-c1ccccc1)Nc1ccc(F)cc1,93.6%,101%,104%,91%,99.5%,99%,97.6%,67.9%,97.9%,104%
N#Cc1c(NC(=O)c2ccc(F)c(Cl)c2)sc2c1CCC(=O)C2,-38.6% (active),8.89% (active),-0.913% (active),15.1%,11.6%,-19.8% (active),-75.6% (active),-69.7% (active),-16.1% (active),-66.9% (active)
Fc1ccc(-c2cc3nc(C(Cl)Cl)nc(-c4cccs4)n3n2)cc1,15.9%,4.52% (active),69.8%,9.61% (active),-3.12% (active),1.42% (active),92%,45.8%,94.8%,23.6%
NC(=O)C(=Cc1ccc(Cl)cc1)C(N)=O,36.6%,77.4%,62.4%,77.9%,68.7%,70.4%,95.4%,85.3%,57.4%,70%
COC[C@@]1(C)CC[C@]2(C)CC[C@]3(C)C(=CC[C@@H]4[C@@]5(C)CCCNC(C)(C)[C@@H]5CC[C@]43C)C2C1 (stereo not given in full),16.1%,23.3%,104%,67.5%,35.3%,46.4%,87.7%,64.5%,12.6%,66.6%
CCOC(=O)c1c(NCC(=O)Nc2cccc(Cl)c2)sc2c1CCCC2,66.4%,101%,59.5%,82.7%,63.6%,73.6%,84.5%,61.9%,35.3%,89.5%
COc1ccccc1/C=C/C(=O)c1nnn(-c2ccc(C(=O)O)cc2)c1C,71.6%,106%,89.1%,87.9%,86.4%,93.2%,95.7%,79.7%,66.1%,97.3%
COc1ccc2c(ccn2C(=O)N2c3ccccc3Sc3ccccc32)c1,32.7%,-12.6% (active),-3.95% (active),30.8%,27%,35.2%,24.5%,33.3%,46.5%,66.4%
